# In article PMC5540273 (PLoS ONE, 2017):
# Test system: CSF1R
# Settings: concentration: 1 μM, replicates: in singlicate; n = 1
# 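Further: KINOMEscan kinase panel screen.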
row,Structure (SMILES),%Inh [%]
1,COc1ccc(NC(=O)Nc2ccc(C)c(-c3ccc(C(=O)Nc4ccncc4)cc3)c2)cc1 [GSK1398475],93.7
2,Clc1ccc(-c2cc(-c3c[nH]nc3-c3ccccn3)ccn2)cc1 [GW681251],8
3,CC(C)(C)OC(=O)NC1CCCN(c2cc(-c3ccc4c(N)n[nH]c4c3)nc(N)n2)C1 (stereo not drawn) [GSK2286096],10
4,CSc1ccc(NC2=C(c3ccccc3Cl)C(=O)NC2=O)cc1 [SB-342411],7
5,COC(=O)c1cccc(NC(=O)NCCNc2ccnc(Nc3ccc(F)cc3)n2)c1 [GSK1379883],14
6,Fc1cccc(COc2ccc(Nc3ncnc4sc(-c5ccc[nH]5)cc34)cc2Cl)c1 [GW707818],17
7,c1ccc(-c2ccc3c(-c4ccnc(Nc5ccc6c(c5)OCCO6)n4)cnn3n2)cc1 [GW818941],1
8,Fc1cccc(COc2ccc(Nc3ncnc4cc[nH]c34)cc2Cl)c1,6
9,COc1cc2c(Nc3cccc(NC(=O)c4ccccc4)c3)ncnc2cc1OCCCN1CCOCC1 [GSK223810],83
10,COc1ccc(NC(=O)c2ccc(-c3cc(-c4nnc(C)o4)ccc3C)cc2)cc1 [GW595885],14
11,Cl.Fc1ccccc1COc1ccc(Nc2ncnc3ccc(-c4nnc(C(F)(F)F)o4)cc23)cc1Cl [GW424170],6
12,CNc1nccc(-c2c(-c3ccc(F)cc3)ncn2CCCN2CCOCC2)n1 [SB-222516],0
13,Cc1cc(N2CCC(NS(=O)(=O)c3ccc(F)cc3)CC2)nc(Nc2cccc(C#N)c2)n1.O=C(O)C(F)(F)F [GSK1653537],0
14,Cn1ccc2ncnc(Oc3ccc(NC(=O)Nc4cccnc4)c(Cl)c3)c21,82
15,O=C(c1ccc(-c2cc(-c3c[nH]nc3-c3ccccn3)ccn2)cc1)N1CCCC1 [GW792479],0
16,Nc1nc(-c2ccc3c(N)n[nH]c3c2)cc(N2CCC[C@@H](C(=O)Nc3ccccc3)C2)n1.O=C(O)C(F)(F)F.O=C(O)C(F)(F)F [GSK2288359],13
17,Cl.Cl.c1ccc(-c2cc3ccncc3cc2OC2CCNCC2)cc1 [GSK1122999],49
18,Fc1ccc(-c2ncn(CCCNCc3ccccc3)c2-c2ccncc2)cc1,4

row,Structure (SMILES),%Inh [%]
1,CCn1c(-c2ccncc2)nc2cnccc21 [SB-735216],2
2,C[C@H]1CC[C@@H](C(=O)Nc2ccccc2)CN1c1cc(-c2ccc3c(N)n[nH]c3c2)nc(N)n1 [GSK2283293],0
3,NC(=O)c1sc(-n2cnc3ccccc32)cc1OCc1ccccc1F [GSK1024306],0
4,Cl.Cn1ccc(-c2cccc(Nc3ccnc4cc(-c5nccs5)ccc34)c2)n1 [GW525701],0
5,FC(F)(F)c1cc(Nc2nccc(-c3c(-c4ccc(Cl)cc4)nn4ncccc34)n2)ccc1Cl [GW829351],0
6,N#Cc1ccc(Oc2ccc(Nc3ncnc4cc[nH]c34)cc2Cl)cc1,7
7,OCCOCCn1ccc2ncnc(Nc3ccc(Oc4cccc(Cl)c4)c(Cl)c3)c21,0
8,Fc1cccc(COc2ccc(Nc3ncnc4nn5ccccc5c34)cc2Cl)c1 [GW689066],0
9,Nc1nc(-c2ccccn2)c(-c2ccnc3ccccc23)s1 [GW548057],19
10,CCCc1ccc(S(=O)(=O)NC2CCN(c3ccnc(Nc4ccc(OC)cc4)n3)C2)cc1 (stereo not drawn) [GSK1379737],10
11,Cc1ccc(O)cc1Nc1cc(C(F)(F)F)nc2ccc(-c3ccncc3)cc12 [GW630823],3
12,CNc1nccc(-c2c(-c3ccc(F)cc3)ncn2C2CCN(C)CC2)n1 [SB-222903],0
13,Nc1nc(-c2cccnc2)c(-c2ccnc3ccccc23)s1 [GW684083],1
14,O=C(Nc1ccccc1)Nc1ccc(Oc2ccc3nccn3n2)cc1,39
15,CC(C)(C)c1ccc(-n2cnc3c(N)ncnc32)cc1 [SKF-97263],58
16,Cc1ccc(NC(=O)c2cccc(C#N)c2)cc1-c1ccc(C(=O)Nc2ccncc2)cc1 [GSK1398463],98.3
17,Cc1ccc(C)c(NC(=O)NCCNc2ccnc(Nc3ccc(F)cc3)n2)c1 [GSK1379878],7
18,Nc1nccc2scc(-c3ccc4c(c3)CCN4C(=O)Cc3cc(F)ccc3F)c12 [GSK2587663],67

# Test system: CSK
# Settings: concentration: 1 μM, replicates: in singlicate; n = 1
row,Structure (SMILES),%Inh [%]
1,COc1ccc(NC(=O)Nc2ccc(C)c(-c3ccc(C(=O)Nc4ccncc4)cc3)c2)cc1 [GSK1398475],0
2,Clc1ccc(-c2cc(-c3c[nH]nc3-c3ccccn3)ccn2)cc1 [GW681251],0
3,CC(C)(C)OC(=O)NC1CCCN(c2cc(-c3ccc4c(N)n[nH]c4c3)nc(N)n2)C1 (stereo not drawn) [GSK2286096],0
4,CSc1ccc(NC2=C(c3ccccc3Cl)C(=O)NC2=O)cc1 [SB-342411],7
5,COC(=O)c1cccc(NC(=O)NCCNc2ccnc(Nc3ccc(F)cc3)n2)c1 [GSK1379883],0
6,Fc1cccc(COc2ccc(Nc3ncnc4sc(-c5ccc[nH]5)cc34)cc2Cl)c1 [GW707818],13
7,c1ccc(-c2ccc3c(-c4ccnc(Nc5ccc6c(c5)OCCO6)n4)cnn3n2)cc1 [GW818941],84
8,Fc1cccc(COc2ccc(Nc3ncnc4cc[nH]c34)cc2Cl)c1,24
9,COc1cc2c(Nc3cccc(NC(=O)c4ccccc4)c3)ncnc2cc1OCCCN1CCOCC1 [GSK223810],23
10,COc1ccc(NC(=O)c2ccc(-c3cc(-c4nnc(C)o4)ccc3C)cc2)cc1 [GW595885],0
11,Cl.Fc1ccccc1COc1ccc(Nc2ncnc3ccc(-c4nnc(C(F)(F)F)o4)cc23)cc1Cl [GW424170],0
12,CNc1nccc(-c2c(-c3ccc(F)cc3)ncn2CCCN2CCOCC2)n1 [SB-222516],0
13,Cc1cc(N2CCC(NS(=O)(=O)c3ccc(F)cc3)CC2)nc(Nc2cccc(C#N)c2)n1.O=C(O)C(F)(F)F [GSK1653537],0
14,Cn1ccc2ncnc(Oc3ccc(NC(=O)Nc4cccnc4)c(Cl)c3)c21,0
15,O=C(c1ccc(-c2cc(-c3c[nH]nc3-c3ccccn3)ccn2)cc1)N1CCCC1 [GW792479],17
16,Nc1nc(-c2ccc3c(N)n[nH]c3c2)cc(N2CCC[C@@H](C(=O)Nc3ccccc3)C2)n1.O=C(O)C(F)(F)F.O=C(O)C(F)(F)F [GSK2288359],8
17,Cl.Cl.c1ccc(-c2cc3ccncc3cc2OC2CCNCC2)cc1 [GSK1122999],0
18,Fc1ccc(-c2ncn(CCCNCc3ccccc3)c2-c2ccncc2)cc1,0

row,Structure (SMILES),%Inh [%]
1,CCn1c(-c2ccncc2)nc2cnccc21 [SB-735216],0
2,C[C@H]1CC[C@@H](C(=O)Nc2ccccc2)CN1c1cc(-c2ccc3c(N)n[nH]c3c2)nc(N)n1 [GSK2283293],0
3,NC(=O)c1sc(-n2cnc3ccccc32)cc1OCc1ccccc1F [GSK1024306],0
4,Cl.Cn1ccc(-c2cccc(Nc3ccnc4cc(-c5nccs5)ccc34)c2)n1 [GW525701],0
5,FC(F)(F)c1cc(Nc2nccc(-c3c(-c4ccc(Cl)cc4)nn4ncccc34)n2)ccc1Cl [GW829351],0
6,N#Cc1ccc(Oc2ccc(Nc3ncnc4cc[nH]c34)cc2Cl)cc1,33
7,OCCOCCn1ccc2ncnc(Nc3ccc(Oc4cccc(Cl)c4)c(Cl)c3)c21,0
8,Fc1cccc(COc2ccc(Nc3ncnc4nn5ccccc5c34)cc2Cl)c1 [GW689066],0
9,Nc1nc(-c2ccccn2)c(-c2ccnc3ccccc23)s1 [GW548057],3
10,CCCc1ccc(S(=O)(=O)NC2CCN(c3ccnc(Nc4ccc(OC)cc4)n3)C2)cc1 (stereo not drawn) [GSK1379737],0
11,Cc1ccc(O)cc1Nc1cc(C(F)(F)F)nc2ccc(-c3ccncc3)cc12 [GW630823],0
12,CNc1nccc(-c2c(-c3ccc(F)cc3)ncn2C2CCN(C)CC2)n1 [SB-222903],0
13,Nc1nc(-c2cccnc2)c(-c2ccnc3ccccc23)s1 [GW684083],0
14,O=C(Nc1ccccc1)Nc1ccc(Oc2ccc3nccn3n2)cc1,0
15,CC(C)(C)c1ccc(-n2cnc3c(N)ncnc32)cc1 [SKF-97263],0
16,Cc1ccc(NC(=O)c2cccc(C#N)c2)cc1-c1ccc(C(=O)Nc2ccncc2)cc1 [GSK1398463],0
17,Cc1ccc(C)c(NC(=O)NCCNc2ccnc(Nc3ccc(F)cc3)n2)c1 [GSK1379878],100
18,Nc1nccc2scc(-c3ccc4c(c3)CCN4C(=O)Cc3cc(F)ccc3F)c12 [GSK2587663],0
